From PubChem BioAssay (NCATS) come the findings set out here.

Several values for one entry are separate records, joined by “and”; a condition that tells them apart may be missing. Equal values may be shown once. Results filed as inconclusive are left out. Activity calls are given as the source filed them. Unless noted, the call rests on the fitted dose curve; in most records, active means well fitted curve in the direction sought with a large enough effect; inconclusive means small, poorly fitted or top-dose-only effect, or another doubt; inactive means no such curve, though single readings can be large; an effect the other way counts as inactive or inconclusive.

A short description of test [1]: qHTS Assay for Lipid Storage Modulators (AID 1519; calls by dose curve). The settings on record: Drosophila S3 cells, BODIPY lipid droplet/cell ratio, laser cytometry, cells loaded with oleic acid. A digest of the protocol:
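Cells seeded at 5,000 per well were treated with compounds over a concentration series and loaded with oleic acid (400 uM, as added). Lipid droplet fluorescence (488 nm excitation, 500-530 nm channel) was read by laser-scanning cytometry and normalized to 20 uM Triacsin C.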

The target in test [2] is DNA repair nuclease/redox regulator APEX1 (Homo sapiens) (UniProt P27695). Put plainly: qHTS Validation Assay for Inhibitors of the Human Apurinic/apyrimidinic Endonuclease 1 (APE1) (AID 1705;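 further: TAMRA fluorescence gain over two minutes as APE1 cuts a quenched THF abasic duplex; on the % scale 0 is the no-effect control and ±100 the full control effect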). The conditions noted are these: purified APE1 endonuclease activity, fluorescence, titration; series mostly up to 57.1 µM. An outline of the steps:
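Substrate: 50 nM final fluorophore/quencher THF-abasic duplex. Enzyme preincubated with compounds 15 min, RT. Progress derived from fluorescence difference, third minus first kinetic read.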

A short description of test [3]: Counterscreen for APE1 Inhibitors: Fluorescent Dye Displacement Validation Assay (AID 1707).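 Further: plate controls were ThO with dsDNA and no compound for no effect and ThO without dsDNA for full effect.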 The settings on record: fluorescent dye displacement from DNA; series mostly up to 57.1 µM. A digest of the protocol:
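Endpoint fluorescence read at 480 nm excitation / 540 nm emission; DNA-binding compounds lower signal by displacing 250 nM Thiazole Orange from 50 nM dsDNA containing a tetrahydrofuran abasic site, Tris-HCl pH7.5 buffer with NaCl and MgCl2.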

A short description of test [4]: qHTS for differential inhibitors of proliferation of Plasmodium falciparum line 7G8 (AID 1815).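 Further: parasite growth measured after three days of incubation.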 Further: potency means the concentration at half of the fitted maximal effect.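 On activity change, negative = inhibition: plate controls were vehicle wells for no effect and reference inhibitor wells for full effect.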 The conditions noted are these: Plasmodium falciparum 7G8 proliferation inhibition; series mostly up to 28.7 µM.
Test [5] is described as follows: qHTS for differential inhibitors of proliferation of Plasmodium falciparum line GB4 (AID 1816).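 Further: potency means the concentration at half of the fitted maximal effect; parasite growth measured after 72 h incubation.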 The conditions noted are these: Potency: Plasmodium falciparum GB4 proliferation inhibition; series mostly up to 28.7 µM.
Test [6] can be described thus: qHTS for differential inhibitors of proliferation of Plasmodium falciparum line D10 (AID 1877).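 Further: parasites grown with compound for 72 h before DNA staining; plate controls were vehicle wells for no effect and reference inhibitor wells for full effect.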 The settings on record: series mostly up to 28.7 µM.
Test [7] is described as follows: qHTS for differential inhibitors of proliferation of Plasmodium falciparum line Dd2 (AID 1882). Further: nearly all actives have a fitted effect of over 65% in size. Further: potency means the concentration at half of the fitted maximal effect.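 On activity change, negative = inhibition: plate controls were DMSO vehicle for no effect and 0.29 µM artemisinin for full effect.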 The conditions noted are these: Potency: Plasmodium falciparum Dd2 proliferation inhibition; series mostly up to 28.7 µM. An outline of the steps: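 SYBR Green DNA fluorescence (ex 485, em 535 nm) after overnight lysis quantifies parasite growth; compound exposure lasted 72 h at 37 C on infected red cells at 2.5% hematocrit, 0.3% parasitemia (final). Artemisinin 0.29 uM and vehicle wells define normalization.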

The nature of test [8]: qHTS for differential inhibitors of proliferation of Plasmodium falciparum line W2 (AID 1883).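 Further: potency means the concentration at half of the fitted maximal effect; parasites grown with compound for 72 h before lysis and staining.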 The settings on record: Potency: Plasmodium falciparum W2 proliferation inhibition; series mostly up to 28.7 µM.
Test [9] in a line: qHTS for differential inhibitors of proliferation of Plasmodium falciparum line HB3 (AID 1886).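 Further: parasites grown with compound for 72 h before SYBR Green readout.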 Further: potency means the concentration at half of the fitted maximal effect.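 On activity change, negative = inhibition: plate controls were vehicle for no effect and reference inhibitor for full effect.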 The settings on record: Potency: Plasmodium falciparum HB3 proliferation inhibition; series mostly up to 28.7 µM.
For test [10], the target named is Ferritin light chain (Equus caballus) (UniProt P02791). Put plainly: qHTS Validation Assay for Identification of Novel General Anesthetics (AID 2323). Further: on the % scale 0 is the no-effect control and ±100 the full control effect. The conditions noted are these: horse apoferritin, anesthetic-site fluorescent probe displacement; series mostly up to 76.9 µM. A digest of the protocol:
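Normalized fluorescence response, scaled between free 1-AMA and 1-AMA/apoferritin complex, fitted to a four-parameter Hill equation for concentration-effect values. Binding mix: 10 uM horse-spleen apoferritin, 50% saturated 1-AMA in PBS; read 380/535 nm after 10 min.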

Test [11] deals with ATP-dependent DNA helicase Q1 (Homo sapiens) (UniProt P46063). Put plainly: qHTS Validation Assay for Inhibitors of RecQ-Like Dna Helicase 1 (RECQ1) (AID 2353).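 Further: plate controls were DMSO vehicle for no effect and enzyme-free control for full effect.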 The settings on record: recombinant RECQ1 helicase DNA unwinding assay; series mostly up to 25.6 µM. A digest of the protocol: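 RECQ1T1 50 nM; forked duplex (20 bp + 30-nt ss tails) 200 nM, ATP 2 mM final; pH 8.0, 2 mM MgCl2, 2.5 ug/ml poly(dI-dC); 15 min compound preincubation; discontinuous kinetic read over 2 h at RT.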

Test [12] addresses RecQ-like DNA helicase BLM (Homo sapiens) (UniProt P54132). Put plainly: qHTS Validation Assay for Inhibitors of Bloom's syndrome helicase (BLM) (AID 2364).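 Further: plate controls were DMSO vehicle for no effect and enzyme-free control for full effect.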 The conditions noted are these: BLM helicase DNA unwinding, fluorescence, in vitro; series mostly up to 57.1 µM. A digest of the protocol: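 Forked 20-bp duplex substrate (200 nM, TAMRA/BHQ-2) plus 2 mM ATP added after 15 min compound preincubation with 50 nM enzyme, pH 8.0, poly(dI-dC) 2.5 ug/ml. Strand separation followed by fluorescence (525/598 nm) over 2 h, normalized to enzyme-free and DMSO controls.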

Test [13] is described as follows: Validation screen for inhibitors of Lassa infection (AID 463096; calls by dose curve; further: on the % scale 0 is the no-effect control and ±100 the full control effect). The conditions noted are these: Lassa virus infection, cell-based; series mostly up to 46.1 µM.
Test [14] deals with Endonuclease 4 (Escherichia coli (strain K12)) (UniProt P0A6C1). Put plainly: Counterscreen for APE1 Inhibitors: qHTS Validation Assay for Inhibitors of Endonuclease IV (AID 1708). Further: on the % scale 0 is the no-effect control and ±100 the full control effect. The settings on record: E. coli endonuclease IV, DNA cleavage fluorescence; series mostly up to 57.1 µM. An outline of the steps:
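Incision of a double-stranded 50 nM TAMRA/BHQ-2 abasic substrate was followed kinetically (525/598 nm, reads every 60 s) after 15 min enzyme–compound preincubation with 2 nM EndoIV in pH 7.5 Tris buffer with MgCl2, DTT and Tween-20; concentration-response format.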

The mark [15] stands for this setting: measured here: cell count channel max response.
The mark [16] stands for this setting: measured here: lipid channel max response.

DNA repair nuclease/redox regulator APEX1 (Homo sapiens), sequence (P27695 whole entry, looked up): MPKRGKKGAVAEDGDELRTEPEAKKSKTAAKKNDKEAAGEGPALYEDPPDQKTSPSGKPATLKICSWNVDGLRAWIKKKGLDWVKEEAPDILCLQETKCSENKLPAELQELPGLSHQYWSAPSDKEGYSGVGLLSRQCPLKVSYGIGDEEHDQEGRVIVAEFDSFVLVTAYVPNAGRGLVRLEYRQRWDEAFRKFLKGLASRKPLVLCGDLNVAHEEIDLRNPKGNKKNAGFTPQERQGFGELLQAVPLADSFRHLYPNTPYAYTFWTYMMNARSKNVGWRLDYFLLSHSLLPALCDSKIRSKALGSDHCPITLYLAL
ATP-dependent DNA helicase Q1 (Homo sapiens), sequence (P46063 whole entry, looked up): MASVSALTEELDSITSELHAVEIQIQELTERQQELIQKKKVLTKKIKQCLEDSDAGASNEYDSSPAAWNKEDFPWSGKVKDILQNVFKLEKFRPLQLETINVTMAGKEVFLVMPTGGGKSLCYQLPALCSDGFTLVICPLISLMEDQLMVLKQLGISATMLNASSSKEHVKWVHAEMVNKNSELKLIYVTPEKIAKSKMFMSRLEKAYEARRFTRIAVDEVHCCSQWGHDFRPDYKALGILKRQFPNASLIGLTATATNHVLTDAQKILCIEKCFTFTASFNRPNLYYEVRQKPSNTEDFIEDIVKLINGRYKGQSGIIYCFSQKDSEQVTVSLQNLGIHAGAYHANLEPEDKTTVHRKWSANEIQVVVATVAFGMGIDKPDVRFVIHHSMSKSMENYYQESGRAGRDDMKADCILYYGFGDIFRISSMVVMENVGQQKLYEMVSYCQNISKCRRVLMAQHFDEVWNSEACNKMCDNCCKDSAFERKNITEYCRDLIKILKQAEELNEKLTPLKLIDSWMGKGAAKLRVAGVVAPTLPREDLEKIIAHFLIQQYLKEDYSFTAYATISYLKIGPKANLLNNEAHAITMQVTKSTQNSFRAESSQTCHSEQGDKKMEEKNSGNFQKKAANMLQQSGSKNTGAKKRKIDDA
RecQ-like DNA helicase BLM (Homo sapiens), sequence (P54132 whole entry, looked up): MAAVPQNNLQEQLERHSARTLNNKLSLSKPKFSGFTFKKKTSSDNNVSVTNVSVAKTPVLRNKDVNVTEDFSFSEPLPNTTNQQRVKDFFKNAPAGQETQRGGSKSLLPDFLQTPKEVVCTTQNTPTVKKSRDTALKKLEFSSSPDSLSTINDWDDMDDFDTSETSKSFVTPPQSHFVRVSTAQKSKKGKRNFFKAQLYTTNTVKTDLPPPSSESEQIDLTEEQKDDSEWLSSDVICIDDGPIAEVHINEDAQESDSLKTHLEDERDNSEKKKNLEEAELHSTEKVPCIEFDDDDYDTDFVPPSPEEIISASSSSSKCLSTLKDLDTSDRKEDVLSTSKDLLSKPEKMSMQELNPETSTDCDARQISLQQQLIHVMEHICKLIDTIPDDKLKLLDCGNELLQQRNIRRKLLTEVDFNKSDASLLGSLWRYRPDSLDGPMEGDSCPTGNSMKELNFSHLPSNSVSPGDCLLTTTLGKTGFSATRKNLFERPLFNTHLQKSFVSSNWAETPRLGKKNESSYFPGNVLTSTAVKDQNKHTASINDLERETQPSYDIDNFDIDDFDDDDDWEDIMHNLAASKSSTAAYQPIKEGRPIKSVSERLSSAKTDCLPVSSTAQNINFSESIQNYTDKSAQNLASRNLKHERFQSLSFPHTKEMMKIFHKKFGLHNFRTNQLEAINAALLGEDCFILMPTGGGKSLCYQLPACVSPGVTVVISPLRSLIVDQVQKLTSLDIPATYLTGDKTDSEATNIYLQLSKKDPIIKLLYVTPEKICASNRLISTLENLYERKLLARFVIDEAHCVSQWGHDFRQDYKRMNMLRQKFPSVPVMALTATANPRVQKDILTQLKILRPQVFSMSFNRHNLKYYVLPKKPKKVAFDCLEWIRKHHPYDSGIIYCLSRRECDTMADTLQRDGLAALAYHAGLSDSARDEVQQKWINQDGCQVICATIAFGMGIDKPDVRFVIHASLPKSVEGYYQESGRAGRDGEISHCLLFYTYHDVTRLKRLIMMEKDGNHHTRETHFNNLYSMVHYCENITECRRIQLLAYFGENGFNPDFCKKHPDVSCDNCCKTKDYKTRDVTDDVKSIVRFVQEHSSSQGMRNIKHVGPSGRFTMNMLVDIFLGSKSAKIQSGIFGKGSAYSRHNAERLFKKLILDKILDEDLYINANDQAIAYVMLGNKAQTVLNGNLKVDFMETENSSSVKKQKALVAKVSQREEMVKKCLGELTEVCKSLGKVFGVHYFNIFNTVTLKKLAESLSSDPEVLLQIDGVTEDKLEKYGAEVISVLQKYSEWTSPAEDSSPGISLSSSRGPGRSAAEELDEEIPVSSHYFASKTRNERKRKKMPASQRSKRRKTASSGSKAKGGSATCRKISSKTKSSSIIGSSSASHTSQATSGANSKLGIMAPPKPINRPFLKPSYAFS
Ferritin light chain (Equus caballus), sequence (P02791 2-175 limits assumed): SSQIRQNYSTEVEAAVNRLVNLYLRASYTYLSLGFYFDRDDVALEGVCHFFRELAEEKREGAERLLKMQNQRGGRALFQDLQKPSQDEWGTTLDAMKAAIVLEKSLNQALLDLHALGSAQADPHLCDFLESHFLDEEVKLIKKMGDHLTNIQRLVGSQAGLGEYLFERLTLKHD

With `CC(N)C(=O)OC(C)(C)Cc1ccc(Cl)cc1` (configuration not stated), the activity change, negative = inhibition in [1] (at 57.5 µM (top of the series)) was 9.94% (inactive). For the same compound, the results for the max response in test [1] (setting [15]) and in test [1] (setting [16]) were 6.48% and 18.3%, respectively. The compound was classed as inactive in [2], in [3], in test [10], in [11] and in test [12]. In addition, the Potency in [4] is 5.62 µM (active); in test [5], 1 µM (active); in [7], 5.62 µM (active); in [8], 1.41 µM (active); in test [9], 14.1 µM (active). Besides, the Potency entry in [6] and in test [13] was “inactive” in each case.
Consider `COc1ccc(CN2CCNCC2)c(OC)c1OC`, for which the activity change, negative = inhibition in [1] (at 25.7 µM (top of the series)) is -1.99% (inactive). In addition, the max response in test [1] (setting [15]) was -6.25%; in test [1] (setting [16]), -8.59%.
Turning to `Cc1cc(C(C)(C)C)cc(C)c1CC1=NCCN1`, the activity change, negative = inhibition was 0.58% (inactive) in test [1] (at 25.7 µM (top of the series)) and 0.173% (inactive) in [1] (at 57.5 µM (top of the series)). Moreover, the max response is -1.09% and 8.12% in test [1] (setting [15]); 3.95% and 14.5% in [1] (setting [16]). Further, in [14], the result was inactive. In addition, the figures for the Potency in [4], in [5] and in [8] were 7.94 µM (active), 8.91 µM (active) and 5.62 µM (active), respectively. For the same compound, the Potency entry in [13] is “inactive”.
Regarding `CN(C)C(=O)Oc1cccc([N+](C)(C)C)c1`, the activity change, negative = inhibition in [1] (at 25.7 µM (top of the series)) was -1.76% (inactive); in test [1] (at 57.5 µM (top of the series)), 8.87% (inactive). Also, the max response in test [1] (setting [15]) was 2.56% and -8.73%; in test [1] (setting [16]), 2.57% and 1.95%. The Potency entry in [13] was “inactive”.
Consider `CC(C)[N+](C)(CCC(C(N)=O)(c1ccccc1)c1ccccc1)C(C)C`, for which the figures for the activity change, negative = inhibition in test [1] (at 25.7 µM (top of the series)) and in [1] (at 57.5 µM (top of the series)) were -0.769% (inactive) and 9.64% (inactive), respectively. In addition, the max response was -8.79% and 5.39% in [1] (setting [15]); -9.77% and 16.5% in test [1] (setting [16]).
`CCCCCCCCC(=O)NCc1ccc(O)c(OC)c1`: the activity change, negative = inhibition in test [1] (at 57.5 µM (top of the series)) is -0.202% (inactive) and 0.982% (inactive). Further, the max response in [1] (setting [15]) is 1.44% and 21.8%; in [1] (setting [16]) it was 3.12% and 22.1%. For the same compound, the result in test [2], in [3] and in [11] was inactive. Moreover, the Potency entry in test [4], in test [6], in test [7], in test [9] and in [13] was “inactive” throughout.
